Here are results for one substance from ChEMBL document CHEMBL1201862, “PubChem BioAssay data set” (2004).

The assay relates to KM-20L2. The assay is described as follows: NCI tumour cell line growth inhibition, 48 h.

Measured potencies and affinities stand elsewhere. These assays gave more results; the selection is not random.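 Results reflect a 48-hour exposure of cells in 96-well plates to compound at five concentrations. Here, GI50 denotes the concentration required for 50% inhibition of growth.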

Regarding CADMIUM DICHLORIDE, CHEMBL1458880, the GI50 worked out at 100 µM.
